Results published in PubChem BioAssay (NCATS).
Results filed as inconclusive are left out. Calls of active or inactive are those of the source. The call rests on the fitted dose curve; in most records, active means well fitted inhibition curve with a large enough effect; inconclusive means small, poorly fitted or top-dose-only effect; inactive means flat fitted curve, though single readings scatter.

Experiments:
Assay in all cases: qHTS profiling for inhibitors of Plasmodium falciparum proliferation (AID 504749); further: nearly all actives have a fitted effect of over 60% in size
ATS95 = conditions: P. falciparum in erythrocytes, SYBR Green DNA, 72 h; series mostly up to 28.7 µM
How it was run: (§1)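 In a 72 h erythrocytic culture (37 C, humidified, 5% CO2) at 2.5% hematocrit and 0.3% starting parasitemia, compounds were tested; SYBR Green I in detergent lysis buffer stained parasite DNA overnight.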

CP185 = conditions: P. falciparum in erythrocytes, SYBR Green DNA, 72 h; series mostly up to 28.7 µM
How it was run: as §1

CP194 = conditions: P. falciparum in erythrocytes, SYBR Green DNA, 72 h; series mostly up to 28.7 µM
How it was run: as §1

CP201 = conditions: P. falciparum in erythrocytes, SYBR Green DNA, 72 h; series mostly up to 28.7 µM
How it was run: as §1

CP238 = conditions: P. falciparum in erythrocytes, SYBR Green DNA, 72 h; series mostly up to 28.7 µM
How it was run: as §1

CP262 = conditions: P. falciparum in erythrocytes, SYBR Green DNA, 72 h; series mostly up to 28.7 µM
How it was run: as §1

CP265 = conditions: P. falciparum in erythrocytes, SYBR Green DNA, 72 h; series mostly up to 12.8 µM
How it was run: as §1

CP266 = conditions: P. falciparum in erythrocytes, SYBR Green DNA, 72 h; series mostly up to 12.8 µM
How it was run: as §1

CP268 = conditions: P. falciparum in erythrocytes, SYBR Green DNA, 72 h; series mostly up to 28.7 µM
How it was run: as §1

CP269 = conditions: P. falciparum in erythrocytes, SYBR Green DNA, 72 h; series mostly up to 28.7 µM
How it was run: as §1

CP286 = conditions: P. falciparum in erythrocytes, SYBR Green DNA, 72 h; series mostly up to 28.7 µM
How it was run: as §1

CP305 = conditions: P. falciparum in erythrocytes, SYBR Green DNA, 72 h; series mostly up to 28.7 µM
How it was run: as §1

CP325 = conditions: P. falciparum in erythrocytes, SYBR Green DNA, 72 h; series mostly up to 28.7 µM
How it was run: as §1

DIV30 = conditions: P. falciparum in erythrocytes, SYBR Green DNA, 72 h; series mostly up to 28.7 µM
How it was run: as §1

ECU = conditions: P. falciparum in erythrocytes, SYBR Green DNA, 72 h; series mostly up to 28.7 µM
How it was run: as §1

HB3 = conditions: P. falciparum in erythrocytes, SYBR Green DNA, 72 h; series mostly up to 28.7 µM
How it was run: as §1

P94_40 = conditions: P. falciparum in erythrocytes, SYBR Green DNA, 72 h; series mostly up to 28.7 µM
How it was run: as §1

PAD = conditions: P. falciparum in erythrocytes, SYBR Green DNA, 72 h; series mostly up to 28.7 µM
How it was run: as §1

PC26 = conditions: P. falciparum in erythrocytes, SYBR Green DNA, 72 h; series mostly up to 28.7 µM
How it was run: as §1

TAB109 = conditions: P. falciparum in erythrocytes, SYBR Green DNA, 72 h; series mostly up to 12.8 µM
How it was run: as §1

Measured: Potency

COc1cc2c(cc1OC)[C@@]13CCN4CC5=CCOC6CC(=O)N2C1[C@H]6[C@@H]5C[C@@H]43 (stereo not given in full)
inactive: all assays above

O=c1ccc2cc(O[C@H]3O[C@@H](CO)[C@@H](O)[C@@H](O)[C@@H]3O)c(O)cc2o1
inactive: all assays above

CC([C@H](O)c1ccccc1)N(C)C (stereo not given in full)
inactive: all assays above

CNc1ccc(C(=O)CC(O)CCC(C)C2OC(=O)CC(O)CC(=O)CC(O)CC(O)CC(O)CC(O)CC3(O)CC(O)C(C(=O)OC)C(CC(O[C@@H]4OC(C)C(O)C(N)C4O)/C=C/C=C/C=C/C=C/C=C/C=C/C=C/C2C)O3)cc1 (stereo not given in full)
inactive: all assays above

CNC(C)[C@@H](O)c1ccccc1 (stereo not given in full)
inactive: all assays above
